# Data as given in PubChem BioAssay (NCATS).
# Inconclusive results are not listed. A call without a number means that no potency is given here. Calls of active or inactive are those of the source. Calls follow the shape of the dose curve; as a rule, active = well fitted inhibition curve with a large enough effect; inconclusive = small, poorly fitted or top-dose-only effect; inactive = flat fitted curve, though single readings scatter. Where a SMILES comes first, the peptide text is derived from it. Bridges are numbered along the chain shown (N, C = ends). [ ]: non-standard residue; d: D form. NMeY = CN[CH](Cc1ccc(O)cc1)C(=O)O
# Tested on: HACAT
# Test: qHTS assay to identify novel small-molecules to repurpose for Merkel cell carcinoma treatment (AID 1296009); also: nearly all actives have a fitted effect of over 60% in size
# Settings: MCC and control cell lines, CellTiter-Glo viability, 72 h; series mostly up to 44.8 µM
# Summary of the method: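 Cell viability, measured as CellTiter-Glo luminescence, was normalized between DMSO and no-cell wells. The cells had been exposed to 8- or 11-point compound dilutions for 72 hr at 37 degree celsius.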
Structure (SMILES),Potency,outcome
Oc1ccc2nc(CN3CCC(Cc4ccccc4F)CC3)[nH]c2c1,inactive,–
Cc1noc(=O)c2ccc(NC(=O)C(O)(CC(C)(C)c3cccc4c3OCC4)C(F)(F)F)cc12 (stereo unspecified),inactive,–
CC(C)S(=O)(=O)N[C@H]1CCOC[C@@H]1c1ccc(-c2ccc(C#N)s2)cc1,inactive,–
C=C(C(=O)O)[C@H]1C[C@]2(C)[C@@H](O)CC[C@]23O[C@H]1C[C@@H]3C,inactive,–
O=C(O)CCCCCC[C@H]1C(=O)NC(=O)N1CC[C@@H](O)C1CCCCC1,inactive,–
COc1cc(C(=O)OC[C@H]2O[C@@H](Oc3ccccc3/C=C/C(=O)O)[C@H](O)[C@@H](O)[C@@H]2O)cc(OC)c1OC,inactive,–
C=CC(C)(C)c1[nH]c2cc3c(cc2c1CC1NC(=O)C2=CCCN2C1=O)C=CC(C)(C)O3 (stereo unspecified),inactive,–
C/C=C/C=C/C(O)=C1\C(=O)[C@]2(C)C3C(C(=O)CC/C=C/C)=C(O)C4(C)C1[C@]1(C)O[C@@]4(O)[C@@]3(C)O[C@@]12O,inactive,–
COc1ncc2cc(C(=O)Nc3cc(C(=O)NCc4cccc(Cl)c4)ccc3Cl)c(=O)[nH]c2n1,inactive,–
CC(=O)O[C@H]1CC[C@@]2(C)C(CC[C@@H](C)[C@]23Cc2c(O)cc4c(c2O3)CN([C@@H](CCC(=O)O)C(=O)O)C4=O)C1(C)C (stereo partly specified),inactive,–
N#Cc1cc(F)cc(-c2nc(-c3ccccn3)no2)c1,inactive,–
CC1=C2C(O)C(=O)OC(c3ccoc3)C2(C)CCC1O (stereo unspecified),inactive,–
CC1=CC(=O)[C@]2(O[C@@H]3O[C@@H](C)[C@H](O)[C@@H](O)[C@H]3OC(=O)/C=C/c3ccccc3)C=CO[C@@H](O[C@@H]3O[C@H](CO)[C@@H](O)[C@H](O)[C@H]3O)[C@H]12,inactive,–
OCc1ccc(O[C@@H]2O[C@H](CO)[C@@H](O)[C@H](O)[C@H]2O)cc1,inactive,–
Cc1cc(C)c(CNC(=O)c2cc(-c3ccc(CN4CCOCC4)cc3)cc3c2cnn3C2CCCC2)c(=O)[nH]1,inactive,–
CC1(C)CC[C@]2(C(=O)O[C@@H]3O[C@H](CO)[C@@H](O)[C@H](O)[C@H]3O)CC[C@]3(C)C(=CCC4[C@@]5(C)CC[C@H](O[C@@H]6O[C@H](C(=O)O)[C@@H](O)[C@H](O)[C@H]6O)C(C)(C)C5CC[C@]43C)C2C1 (stereo partly specified),–,inactive [at 9.27 µM]
COC(=O)C12C(=O)C(C)=C(O)C1(C)C(C)=CC1C3(CO)CCC(O)C(C)(C)C3CCC12C (stereo unspecified),inactive,–
CCC(C)C1NC(=O)C2CCCN2C(=O)C(NC(C)=O)C(C)OC(=O)C(Cc2ccc(OC)cc2)N(C)C(=O)C2CCCN2C(=O)C(C(C)C)NC1=O (stereo unspecified) (Ac-TPIVP[NMeY](Me); ester 1-C; configuration not given here),inactive,–
O=C1NC(Cc2c[nH]c3ccccc23)C(=O)NC1Cc1cnc[nH]1 (stereo unspecified),inactive,–
Cc1cc(NC(=O)Nc2ccc(F)c(F)c2)n(-c2ccccc2)n1,inactive,–
CC1(C)CCCC2(C)C1CC(=O)C13CC(CCC12)C(O)(CO)C3 (stereo unspecified),inactive,–
COc1cc(/C=C/C=O)cc(OC)c1O[C@@H]1O[C@H](CO)[C@@H](O)[C@H](O)[C@H]1O,inactive,–
O=C(/C=C/c1ccccc1)OC[C@]12O[C@H]1[C@@H](O)[C@@H]1C=CO[C@@H](O[C@@H]3O[C@H](CO)[C@@H](O)[C@H](O)[C@H]3O)[C@@H]12,inactive,–
O=S(=O)(c1ccccc1)c1cnc2c(N3CCNCC3)cccc2c1,inactive,–
COc1c(/C=C/C(C)(C)O)ccc2c1C(=O)OCc1cc(C)cc(O)c1O2,inactive,–
C=C(C(=O)OC)C1C(O)CC2(C)C(O)CCC(=O)C2C1O (stereo unspecified),inactive,–
